# In PubChem BioAssay (NCATS):
# Results filed as inconclusive are left out. Calls of active or inactive are those of the source. Calls come from the whole dose curve; as a rule, active = well fitted inhibition curve with a large enough effect; inconclusive = small, poorly fitted or top-dose-only effect; inactive = no such curve, though single readings can be large or run the other way.
# Assay: BET inhibitor-based combinations targeting novel dependencies in MECOM-rearranged (r) AML: SET-2 cell line (AID 2202231); note: nearly all actives have a fitted effect of over 35% in size;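 for viability: plate controls were DMSO treated cells for no effect and wells without cells for full effect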
# Details: SET-2 AML cells viability, CellTiter-Glo luminescence, 48 h; viability: stronger effect = lower value, series mostly up to about 46 µM
# Procedure, shortened: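 Here, 11-point titrations of each agent were applied to 500 seeded cells and incubated 48 hr; CellTiter-Glo signal, scaled against DMSO and empty wells, was integrated as AUC, then Z-scored within the individual line.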
# Potency is the fitted concentration of half-maximal effect.
Structure (SMILES),viability,Potency
O=C(Nc1ccccc1)Nc1ccc(-c2ccc(C(=O)[C@@H]3CCC[C@H]3C(=O)O)cc2)cc1,105% (inactive),
CO[C@H]1O[C@@H]2O[C@@]3(C)CC[C@H]4[C@H](C)CC[C@@H]([C@H]1C)[C@@]24OO3,,20.9 µM (active)
CCOC(=O)[C@H](CCc1ccccc1)N[C@H]1CCc2ccccc2N(CC(=O)O)C1=O,115% (inactive),
COc1ccccc1C(=O)Nc1cc2c(cc1N1CCNC[C@H]1C)n(C)c(=O)n2C,103% (inactive),
CSC[C@H]1CN(Cc2c[nH]c3c(N)ncnc23)C[C@@H]1O,110% (inactive),
CCOc1cc(/C=C2/C(=O)N(c3ccccc3)N=C2C)cc(Cl)c1OCC(=O)OC,103% (inactive),
N#CC(c1ccnc(NCCc2cccnc2)n1)c1nc2ccccc2s1 (centres undefined),,18.6 µM (active)
C=C1[C@H](OC(=O)/C=C(\C)CC)C[C@@H](C(C)C)[C@@H]2[C@H]([C@@H](C)OC(C)=O)C(=O)C[C@@H]12,,16.6 µM (active)
O=c1cc(N2CCOCC2)oc2c(-c3ccc4c(c3)OCCO4)csc12,,3.32 µM (active)
C[C@@H]1N=C(N)NC(N(C)C)=N1,102% (inactive),
Cc1noc(C)c1-c1ccc(-c2cc(C(N)=O)c(NC(N)=O)s2)c(O[C@H]2CCNC2)c1,123% (inactive),
CCN(C(=O)c1ccccc1OC)c1cc2c(cc1N1CCNC[C@H]1C)n(C)c(=O)n2C,119% (inactive),
CC(C)=CCC/C(C)=C/CC/C(C)=C/CSc1ccccc1C(=O)O,106% (inactive),
Cc1ccc(Sc2ccccc2N2CCNCC2)c(C)c1,,18.6 µM (active)
